High-throughput results (PubChem)
Only some compounds are listed: those with a hit (about 15% of all), similar ones and a draw of the others.
HCMV inh: inhibitors of human cytomegalovirus. AID 1259415. 410,000 tested, 4.5% active. HFF cells, HCMV-luciferase reporter, 72 h; stronger effect = lower value. activity change, negative = inhibition, % at 57.5 µM; in the data active = activity change below about -60%; inconclusive = no clear call, values can overlap the other calls; inactive = above about -39%; note: % is set by controls: 0 for no effect and ±100 for the full control effect
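HFF cells seeded 16 h at 37C, treated with compounds, infected with luciferase-reporter HCMV at MOI 1 PFU/cell; luciferase read at 72 h post infection, normalized to buffer-only and Salinomycin controls.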
HCV inh: blocks hepatitis C virus; Potency, µM (series often up to 41.8 µM), inactives show top-dose activity change, negative = inhibition, actives largely listed as inhibitors; AID 651820; Huh7.5.1 HCVcc-Cre infection, luciferase reporter, 44 h; 340,000 tested, 3.4% active; note: potency is the fitted concentration of half-maximal effect; % is set by controls: 0 for no effect and ±100 for the full control effect
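HCVcc-Cre virus at an moi near 0.5 was added right after compound to cells cultured 4 h from seeding (1,000 cells/well). Luciferase activity was determined 44 h later, 15 min after substrate addition at RT.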
Sm TGR inh: blocks Schistosoma mansoni thioredoxin glutathione reductase; Q962Y6; purified TGR, DTNB reduction, TNB absorbance 405 nm; Potency, µM (highest dose often 114 µM), for inactives: top-dose activity change, negative = inhibition, actives largely listed as inhibitors; 360,000 tested, 3% active; AID 485364; note: potency is the fitted concentration of half-maximal effect; % is set by controls: 0 for no effect and ±100 for the full control effect; nearly all actives have a fitted effect of over 60% in size
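Kinetic colorimetric format: TGR-catalysed, NADPH-driven DTNB reduction monitored via TNB absorbance. Enzyme dispensed at 20 nM; compound exposure 15 min at room temperature before reaction start.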
Pf growth 96h: inhibits malaria parasite growth, 96 h; P. falciparum luciferase reporter growth, 96 h; Potency, µM (doses to about 28.7 µM), for inactives: at the top dose activity change, negative = inhibition, usual class: inhibitors; 320,000 tested, 6.9% active; note: potency is the fitted concentration of half-maximal effect; % is set by controls: 0 for no effect and ±100 for the full control effect
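Infected RBCs, 2% Hct / 0.05% parasitemia final; luciferase-reporter P. falciparum; cpd 96 h, 37 C, 5% CO2; luciferase detection reagent; luminescence.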
Pf growth 48h: P. falciparum growth inhibition at 48 hours (one generation); P. falciparum luciferase growth in erythrocytes, 48 h; Potency, µM (titrated, usually from 28.7 µM), without a hit: at the highest dose activity change, negative = inhibition, hits mostly inhibitors; 310,000 tested, 5.9% active; AID 504832; note: potency is the fitted concentration of half-maximal effect; % is set by controls: 0 for no effect and ±100 for the full control effect
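Erythrocytes infected with P. falciparum carrying an integrated firefly luciferase reporter (2% hematocrit, 0.1% parasitemia final) were exposed to compounds in RPMI 1640 with 0.5% Albumax at 37 C, 5% CO2. Growth inhibition was scored as reduced luminescence.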
SARS PLpro yeast: SARS-CoV PLP inhibition in yeast; S. cerevisiae expressing SARS-CoV PLpro, growth rescue; Potency, µM (top dose mostly 32.9 µM), for inactives: top-dose activity, positive = growth rescue, usual class: activators; 330,000 tested, 0.19% active; calls by dose curve; note: potency is the fitted concentration of half-maximal effect; 0% is about no effect; nearly all actives have a fitted effect of over 55% in size
* hit, by the source's call; ? = inconclusive; . = not tested or not shown; [ ] = another dose, or the depositor's remark. Unless noted, calls come from the whole dose curve; as a rule, active = well fitted curve in the direction sought with a large enough effect; inconclusive = small, poorly fitted or top-dose-only effect, or another doubt; inactive = no such curve, though single readings can be large; an effect the other way counts as inactive or inconclusive.

SMILES	HCMV inh	HCV inh	Sm TGR inh	Pf growth 96h	Pf growth 48h	SARS PLpro yeast
CC(Sc1nnc(C2CC2)n1C1CC1)C(=O)Nc1cccc(S(=O)(=O)N2CCOCC2)c1 (centres undefined)	-15	8%	-16%	-17%	-24%	1%
O=C(CSC1=NC2(CCCCC2)N=C1c1ccccc1)Nc1ccc2c(c1)OCCO2	11	11µM*	5%	?	10µM*	7%
Cc1ccc(C)c(C(=O)CSc2nc(-c3ccccc3)nc3c2CCCC3)c1	-10	.	-6%	.	.	.
O=S1(=O)CCOC[C@H](Cc2ccccc2)N1Cc1ccc(F)cc1	-67*	17%	.	.	.	.
COc1ccccc1N=CC1=C(O)CC(c2ccccc2)CC1=O (centres undefined)	-14	-7%	0%	13µM*	13%	-12%
CC1=NN(C(=S)Nc2ccccc2)C(c2ccccc2)C1 (centres undefined)	28	25%	-2%	2.6µM*	9.3µM*	27%
Cc1cc(C)nc(-n2nc(C)cc2NC(=O)CN2CCC(C)CC2)n1	?	3%	-22%	2.3µM*	?	12%
O=C(NCc1ccco1)C1CCN(c2nnc(-n3cccc3)s2)CC1	-67*	-10%	-3%	8%	8%	23%
O=C(CN1CCCCC1)Nc1cccc([N+](=O)[O-])c1	8	-7%	2%	82%	0%	4%
NC(=O)C1CCN(C(=O)c2ccc3c(=O)n(Cc4ccco4)c(SCc4ccc([N+](=O)[O-])cc4)nc3c2)CC1	0	2%	4%	?	12µM*	7%
O=C(CN1C(=O)N/C(=C\c2ccccc2OCc2ccc(C(=O)O)cc2)C1=O)Nc1ccc(F)cc1	95	25%	-1%	5.2µM*	8%	2%
CCOC(=O)COc1ccc(S(=O)(=O)NCc2ccncc2)cc1	-19	14%	2%	-2%[5.75 µM]	9%	2%
CCOC(=O)c1cc(-c2ccccc2)n(CCCC(=O)Nc2ccc(C)c(C)c2)c1C	0	.	10%	.	.	.
CCN1C(=O)N[C@@H](c2ccccc2)[C@@H](C(=O)OC)[C@H]1C	-9	27%	.	.	.	.
COC(=O)CSc1nnc(CNC(=O)c2cccs2)n1-c1cc(OC)ccc1OC	22	-6%	1%	?	26%	0%
COc1ccc(CN2CC(C(=O)NCc3ccc4c(c3)OCO4)CC2=O)cc1 (centres undefined)	-14	-15%	0%	?	.	14%
CNc1cncc(-c2ccc(OC)cc2)n1	22	.	.	.	.	.
COCCCNC(=O)c1c(NC(=O)Cc2coc3cc(C)ccc23)sc2c1CCCC2	?	.	6%	.	.	.
CSc1ncc(/C=C2/C(=O)NC(=O)N(c3ccc(C(C)C)cc3)C2=O)cn1	38	25%	11µM*	-30%	-7%	-3%
Cc1cc(/C=C2/NC(=O)NC2=O)c(C)n1-c1sc2c(c1C#N)CCCC2	-73*	-29%	?	.	?	0%
COc1cc(CN2CC(=O)N(c3cc(Cl)ccc3C)C2=S)cc(OC)c1OC	-31	-23%	-2%	-17%	2.6µM*	-8%
CCC(=O)NC(Nc1sc2c(c1C(=O)OC)CCCC2)(C(F)(F)F)C(F)(F)F	-24	4%	2%	-2%	3%	1%
Cc1ccc(C(=O)N/N=C\c2ccc([N+](=O)[O-])o2)cn1	?	?	?	1.9µM*	3.7µM*	-2%
COc1cccc(CC(=O)OCC(=O)NNC(=O)c2ccc(Br)cc2)c1	-6	15%	-2%	0%	-20%	1%
CC12CN3CC(c4ccccc4)(CN(C1)C3c1ccc(Cl)cc1)C2=O (centres undefined)	-6	.	9%	.	.	.
SMILES	HCMV inh	HCV inh	Sm TGR inh	Pf growth 96h	Pf growth 48h	SARS PLpro yeast
CCn1c(SCC(=O)NC2CCCCC2)nc2ccccc2c1=O	8	3%	0%	12µM*	52%	-2%
CCN(CC)CCCn1c2c(c(SCC(=O)N3CCCc4ccccc43)nc1=O)CCC2	?	-10%	4%	?	-4%	6%
CCN(CC)Cc1c(O)ccc2c([N+](=O)[O-])c(C)n(-c3ccc(OC)cc3)c12	-96*	?	-16%	?	?	11%
CCS(=O)(=O)NCCc1cc2c(OC)ccc(OC)c2[nH]c1=O	-7	-5%	1%	2.1µM*	-24%	3%
C=CCc1cc(C)ccc1OCCOCCC(C(=O)OCC)C(=O)OCC	3	1%	2%	12µM*	-21%	-33%
COC(=O)[C@]12CCCCC=C1N(Cc1ccccc1)C(=O)[C@H](CC(=O)N1CCC(c3ccccc3)CC1)C2	1	.	.	.	.	.
O=C1c2ccc([N+](=O)[O-])cc2C(=O)N1Cc1cccnc1	-13	22%	?	-1%	6%	-2%
CN(C)c1ccc(CNC(=O)CCS(=O)(=O)c2ccc3c(c2)oc(=O)n3C)cc1	0	16%	0%	7%	?	-6%
O=C(NCCCN1CCOCC1)c1ccc(-n2nc(C(F)(F)F)cc2-c2cccs2)cc1	-67*	?	0%	.	9.3µM*	-6%
O=C(c1ccc(S(=O)(=O)N2CCCCCC2)cc1)N1CCN(Cc2ccccc2)CC1	-14	?	0%	?	?	-6%
Clc1cccc(-c2nc3c4ccccc4ccn3c2CC2CCCCC2)c1	-12	.	.	.	.	.
Cc1cccc(N2CCN(S(=O)(=O)c3ccc4c(c3)NC(=O)C(C)S4)CC2)c1C (centres undefined)	-79*	0.32µM*	-6%	?	?	-14%
Cc1cc(C)nc(-n2nc(C)cc2NC(=O)CN2CCCC2)n1	?	-21%	8%	?	?	1%
COc1ccc(CCN2C(=O)CSC2=Nc2ccc(C(C)C)cc2)cc1OC	?	-77%	7%	?	10µM*	-1%
Cc1cc(O)c(CN2CCN(c3ccc(F)cc3)CC2)c2oc(=O)cc(C)c12	51	.	-10%	.	.	.
Cn1ccc2c(/C=C/c3ccc(F)cc3)cc3c(c21)C1CCC3C1 (centres undefined)	-67*	.	.	.	.	.
CCSC1=N/C(=C/c2ccsc2)C(=O)N1c1ccccc1	-22	?	2%	7.4µM*	20%	-22%
Cc1cc(-n2c(SCc3ccccc3F)nc3n[nH]c(C)c3c2=N)ccc1Cl	-34	10µM*	5%	4.7µM*	?	1%
